Screening data as filed in PubChem BioAssay.
Not all results are given here.
aSyn UTR act: Activators working through SNCA 5'UTR binding (MLPCN); 7.1% of 300,000 active; alpha-synuclein 5'UTR reporter, activators screen; activity score, % (tested at 7.5 µM), hits read low; in the data active = activity score below about -60%
* = called active by the depositor.

SMILES	aSyn UTR act
COc1ccc(S(=O)(=O)NCC2CCCN(Cc3ccc(OC)cc3F)C2)cc1 (centres undefined)	-90*
O=[N+]([O-])c1cc(-c2n(-c3ccccn3)c3ccccc3[n+]2-c2ccccn2)ccc1Cl	-88*
Cc1ccc(/C(N)=N/OC(=O)c2cccc(F)c2)cc1	-262*
Cc1cc(SCC(=O)N/N=C/c2ccc(O)c(O)c2O)c(C)cc1Br	68
COc1ccc(-c2cc(C(=O)N3CCCC3)no2)cc1OC	-123*
CCn1ncc(NC(=S)Nc2ccc3c(c2)OCO3)c1C(N)=O	-180*
O=C(NC1CCCC1)c1cc2cc(Br)ccc2o1	-139*
Cc1ccccc1-n1nc(C)c2c(C(=O)NN)cc(-c3ccncc3)nc21	56
S=C(c1ccc(-c2ccccc2Cl)o1)N1CCOCC1	-137*
O=C(NNC(=S)Nc1ccccc1)c1ccc2ncccc2c1	-97*
COc1ccc(C#Cc2ccc3c(c2)c(=O)c2ccccc2n3C)cc1	-125*
CC(=O)N(C(C)=O)c1ncc2c([nH]c3ccccc32)c1C#N	65
Cc1ccc(CNc2nc(Cl)c(C#N)s2)cc1	-146*
CCC(=O)Nc1cccc(-c2cnc3ccccc3n2)c1	-122*
CC(C)CC(NC(=O)c1ccc(Cl)cc1)C(=O)OCC(=O)c1ccc2c(c1)NC(=O)CO2 (centres undefined)	96
CCSc1nnc(-c2c[nH]c3ccccc23)o1	-104*
Clc1nc(-c2cccnc2)nc2scc(-c3ccccc3)c12	-134*
CCn1cnc2cc(NC(=O)c3ccc(C)cc3)ccc21	-106*
CC1Oc2ccccc2N(CC(=O)NCc2ccc3c(c2)OCO3)C1=O (centres undefined)	-106*
O=C(NCCCN1CCc2ccccc2C1)Nc1ccc(Cl)cc1	-110*
O=C1c2ccccc2C(=O)N1CCOc1cccc(Br)c1	-71*
c1ccc(CSc2nnc(-c3ccco3)o2)cc1	-97*
CC(C)(C)C1=CC=C(C(C)(C)C)C(=O)C1=O	-73*
Cc1ccc2[nH]c3ccccc3c(=O)c2c1	-93*
Cc1ccc2c(C)c(C(=O)N3CCN(Cc4ccc5c(c4)OCO5)CC3)oc2c1C	-63*
SMILES	aSyn UTR act
Cc1cc(C)c(C(CC(=O)c2cccs2)C(C#N)C#N)c(C)c1 (centres undefined)	-189*
C[C@H]1O[C@@H](O[C@H]2[C@@H](O)C[C@H](O[C@H]3[C@@H](O)C[C@H](O[C@H]4CC[C@@]5(C)[C@H](CC[C@@H]6[C@@H]5C[C@@H](O)[C@]5(C)[C@@H](C7=CC(=O)OC7)CC[C@]65O)C4)O[C@@H]3C)O[C@@H]2C)C[C@H](O)[C@@H]1O	112
c1ccc(Nc2nc(NCc3ccco3)c3ccccc3n2)cc1	-67*
CS(=O)(=O)N1CCN(c2ccc(NC(=O)c3ccc([N+](=O)[O-])o3)cc2)CC1	72
N#Cc1cccc(-c2nnc(SCc3ccccc3C#N)o2)c1	-65*
Clc1nc(-c2ccccn2)nc2scc(-c3ccccc3)c12	-206*
COc1ccc2[nH]c3c(NCCC4=CCCCC4)ncnc3c2c1	-195*
Cc1nn(C)c(C(=O)Nc2ccc(Br)cc2F)c1Br	-110*
COc1ccc(NC2=C(NCCO)C(=O)c3ccccc3C2=O)cc1	-92*
CC(C)C(=O)Nc1ccc2oc(-c3cc(F)c(F)cc3Cl)nc2c1	-154*
O=C(COc1ccc(Cl)cc1Cl)Nc1cccnc1	-122*
S=C(Nc1ccccc1)Nc1cccc(Cl)c1Cl	-67*
O=C(Nc1ccc(F)cc1)c1ccc2snnc2c1	-92*
N/C(=N\OC(=O)Nc1ccccc1)c1ncc([N+](=O)[O-])s1	-94*
COc1cccc(CN2C(=O)C3(C(C#N)=C(N)OC4=C3C(=O)CCC4)c3ccccc32)c1 (centres undefined)	63
Nc1nc2c(s1)CCc1c-2cnn1-c1ccccc1	-80*
C/C(=N/NC(=O)c1ccc2c(c1)OCO2)c1cccc([N+](=O)[O-])c1	-133*
COc1ccc2c(c1)C(C)=CC(C)(C)N2S(=O)(=O)c1ccc(Br)cc1	-86*
CCOC(=O)Cn1c(=NC(=O)c2ccc([N+](=O)[O-])s2)sc2ccccc21	-180*
Cc1nn2c3c(cnc2c1-c1ccccc1)C(=O)CCC3	-90*
O=C(/C=C/c1ccccc1)Nc1cccnc1	-143*
Brc1ccc(-c2csc(NC3=NCCCCC3)n2)cc1	-138*
O=C(NCc1ccco1)/C(=C/c1cccc(C(F)(F)F)c1)c1nc2ccccc2[nH]1	-84*
COC(=O)c1ccccc1SC(CC(=O)c1ccccc1)c1ccc(F)cc1 (centres undefined)	-68*
NC1=NC(=O)/C(=C\C=C\c2ccccc2)S1	-73*
SMILES	aSyn UTR act
CN1C(=O)C(O)(c2nnc(-c3ccccc3)o2)c2ccccc21 (centres undefined)	-96*
Cc1ccc(NC2=C(N3CCOCC3)C(=O)c3ccccc3C2=O)cc1	-84*
CC(=O)c1cccc(NC(=O)c2ccc(-c3ccccc3[N+](=O)[O-])o2)c1	-238*
Fc1ccccc1-c1nc(-c2ccc(Cl)cc2)no1	-203*
Cn1c2ccccc2c(=O)c2cc(C#Cc3ccc(N)cc3)ccc21	-89*
CSc1ccc(-c2nnn(Cc3ccccn3)n2)cc1	-146*
O=C(/C=C/c1ccc2c(c1)OCCCO2)c1ccc2ccccc2c1O	-158*
Fc1ccc(OCc2nc(-c3ccc(Br)o3)no2)c(F)c1	-77*
COc1ccc(C(NC(=O)c2cccnc2)c2cc(Cl)c3cccnc3c2O)cc1OC (centres undefined)	76
CCCCOc1ccc2c(c1)C(=O)c1cc(O)ccc1-2	-209*
Cc1ccc(COC(=O)c2cc([N+](=O)[O-])ccc2N2CCOCC2)cc1	68
O=c1cc(-c2ccc(O)c(O)c2)oc2cc(O)cc(O)c12	-207*
Cc1ccn2cc(-c3cccc(NS(C)(=O)=O)c3)nc2c1	-150*
Cn1cc(Cl)c(/C(N)=N/OC(=O)c2ccccc2C(F)(F)F)n1	-98*
CC(=O)c1sc(NCc2ccc(C)cc2)nc1C	-168*
Cc1ccsc1C(=O)Nc1ccc(OCc2ccccc2)cc1	-191*
c1ccc(-c2csc(NNC3=NCCCCC3)n2)cc1	-72*
Cc1ccc(/C=N/NC(=O)c2ccc(Br)o2)s1	-111*
CC1CN(Cc2csc(-c3ccc(Cl)cc3)n2)CC(C)O1 (centres undefined)	-105*
O=C(Nc1ccc(NC(=O)c2ccco2)c(Cl)c1)c1ccc2c(c1)OCCO2	-76*
Cc1ccc(OCCCn2c(=O)sc3ccccc32)cc1	-65*
CCc1nnc(NC(=O)c2ncc(Cl)c(Cl)c2Cl)s1	-62*
CN(C)C=Nc1ncc2c([nH]c3ccccc32)c1C#N	-113*
COc1ccc2nc(N3C(=O)C(O)=C(C(=O)c4ccco4)C3c3ccccc3OC)sc2c1 (centres undefined)	-114*
Cc1ccc(-c2csc(C(C#N)=C3CCCC3)n2)cc1	-236*
SMILES	aSyn UTR act
O=C(COc1ccccc1Cl)NCc1ccccc1	-72*
Oc1ccc(-c2csc(Nc3ccccn3)n2)cc1O	-139*
Cc1ccnc(NC(=O)/C=C/c2cccs2)c1	-77*
Nc1cc(C(=O)OCC(=O)N2CCCC2)ccc1Cl	-62*
O=C(NCC(O)c1ccccc1)c1cccs1 (centres undefined)	-136*
CCS(=O)(=O)c1ccc(O)c(NC(=O)/C=C/c2ccccc2)c1	-110*
Cc1ccc(C(=O)NNc2c3ccccc3nc3ccccc23)cc1	-87*
Cc1ccc(SC(C)c2nc(-c3ccccc3)no2)cc1 (centres undefined)	-98*
COc1ccc(NC(=O)c2ccc3c(c2)OCCO3)cc1OC	-104*
CC(C)c1cc(C(C)C)c(S(=O)(=O)N2c3ccccc3[C@]3(Br)C[C@H]4C(=O)N[C@@H](Cc5ccccc5)C(=O)N4[C@H]23)c(C(C)C)c1	65
Cc1ccc(NC(=O)c2ccc3nc(N4CCOCC4)sc3c2)c(Cl)c1	-68*
CC(C)(C)c1nnc(NC(=O)c2ccc(Cl)nc2)s1	-126*
Cc1ccc(NC(=O)c2ccc(CSc3nnc(C)s3)cc2)cc1	-75*
Cc1ccc(Nc2nc(CSc3nnc(-c4ccccc4C)n3C)cs2)cc1	-93*
c1ccc(CNc2nc(NCc3ccccc3)c3ccccc3n2)cc1	106
COP(=O)(OC)C(Nc1ccc(C)cc1)c1ccc([N+](=O)[O-])cc1 (centres undefined)	-159*
O=C(c1cc(COc2ccc(F)cc2F)on1)N1C[C@H]2CC[C@H]1C2	-99*
C/C=C/COC(=O)c1[nH]c2c(c1C)C(=O)CC(c1ccco1)C2 (centres undefined)	67
CC1CCN(C(=O)CSCc2ccc(Cl)cc2)CC1	-95*
